Of roughly 7,900 targets only a part is listed; those with a hit were picked by preference. About 0.6% of all pairs of compound and target were hits.
Assays:
Assay in all cases: log2 fold change, soluble protein after heating vs DMSO (PISA); higher = thermal stabilisation; K562 cells, 10 uM, 30 min; active = over 0.2 and 3.5 SD of the protein, either way, in both replicates (recomputed)
[1] = compound: CS(=O)(=O)c1ccc(-c2cnc(N)c(C(=O)Nc3ccccc3)n2)cc1
Outline: (§1)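 Thermal stability values are relative to control samples and come from duplicates. They are expressed as log2 fold changes. For measurement, K562 cells (2×10^6 cells/mL) received 10 μM compound for 30 min, and aliquots were heated for 3 min over 48°C-58°C, pooled, and extracted at 4°C in PBS with 0.5% NP-40. Soluble protein, the supernatant after 21,000xg for 90 min, was quantified by TMTpro 16plex LC-MS/MS with equalised channel sums.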

crizotinib = compound: C[C@@H](Oc1cc(-c2cnn(C3CCNCC3)c2)cnc1N)c1c(Cl)ccc(F)c1Cl [crizotinib]
Outline: as §1

[2] = compound: C[C@@H]1COCCN1C2=NC(=NC(=C2)C3(CC3)S(=O)(=O)C)C4=C5C=CNC5=CC=C4
Outline: as §1

[3] = compound: C[C@H](C1=CC=C(C=C1)C(=O)NC2=C3C=CNC3=NC=C2)N
Outline: as §1

duvelisib = compound: C[C@H](Nc1ncnc2nc[nH]c12)c1cc2cccc(Cl)c2c(=O)n1-c1ccccc1 [duvelisib]
Outline: as §1

gandotinib = compound: Cc1cc(Nc2cc(CN3CCOCC3)c3nc(C)c(Cc4ccc(Cl)cc4F)n3n2)n[nH]1 [gandotinib]
Outline: as §1

tozasertib = compound: Cc1cc(Nc2cc(N3CCN(C)CC3)nc(Sc3ccc(NC(=O)C4CC4)cc3)n2)n[nH]1 [tozasertib]
Outline: as §1

[4] = compound: Cc1cc(SCc2sc(-c3ccc(C(F)(F)F)cc3)nc2C)ccc1OCC(=O)O
Outline: as §1

doramapimod = compound: Cc1ccc(-n2nc(C(C)(C)C)cc2NC(=O)Nc2ccc(OCCN3CCOCC3)c3ccccc23)cc1 [doramapimod]
Outline: as §1

ispinesib = compound: Cc1ccc(C(=O)N(CCCN)[C@@H](c2nc3cc(Cl)ccc3c(=O)n2Cc2ccccc2)C(C)C)cc1 [ispinesib]
Outline: as §1

Measured: log2 fold change

NDUFS7 (UniProt O75251)
inactive: [1] 0.013 | crizotinib -0.109 | [2] 0.029 | [3] -0.019 | duvelisib 0.053 | gandotinib -0.108 | tozasertib -0.046 | [4] 0.013 | doramapimod -0.02 | ispinesib -0.114

NCAPD2 (UniProt Q15021)
inactive: [1] 0.018 | crizotinib -0.024 | [2] 0.004 | [3] 0.093 | duvelisib 0.035 | gandotinib -0.077 | tozasertib 0.092 | [4] 0.109 | doramapimod -0.049 | ispinesib -0.029

MIS12 (UniProt Q9H081)
Chain of UniProt Q9H081 (Q9H081 whole entry, looked up): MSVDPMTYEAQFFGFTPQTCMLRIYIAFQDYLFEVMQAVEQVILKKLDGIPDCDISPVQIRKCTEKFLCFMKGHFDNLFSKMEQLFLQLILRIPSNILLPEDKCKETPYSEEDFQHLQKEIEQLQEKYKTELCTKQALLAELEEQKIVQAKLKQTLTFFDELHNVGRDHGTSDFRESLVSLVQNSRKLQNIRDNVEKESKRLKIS
inactive: [1] 0.016 | crizotinib -0.064 | [2] -0.03 | [3] -0.099 | duvelisib 0.037 | gandotinib -0.012 | tozasertib 0.153 | [4] 0.009 | doramapimod -0.019 | ispinesib -0.034

NDUFS4 (UniProt O43181)
Chain of UniProt O43181 (O43181 whole entry, looked up): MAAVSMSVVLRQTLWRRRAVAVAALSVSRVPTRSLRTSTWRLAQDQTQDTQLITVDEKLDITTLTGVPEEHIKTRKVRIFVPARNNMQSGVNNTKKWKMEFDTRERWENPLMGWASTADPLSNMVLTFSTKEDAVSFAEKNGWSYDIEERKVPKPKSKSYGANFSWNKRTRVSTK
inactive: [1] -0.035 | crizotinib -0.089 | [2] -0.027 | [3] 0.086 | duvelisib -0.086 | gandotinib 0.164 | tozasertib -0.098 | [4] -0.058 | doramapimod 0.018 | ispinesib -0.216

NECTIN2 (UniProt Q92692)
inactive: [1] 0.004 | crizotinib 0.121 | [2] 0.082 | [3] -0.148 | duvelisib 0.062 | gandotinib -0.036 | tozasertib -0.048 | [4] -0.038 | doramapimod 0.015 | ispinesib 0.113

MRPL50 (UniProt Q8N5N7)
inactive: [1] -0.031 | crizotinib 0.133 | [2] 0.045 | [3] -0.045 | duvelisib -0.016 | gandotinib 0.04 | tozasertib 0.042 | [4] 0.104 | doramapimod 0.092 | ispinesib 0.199

MRPS18B (UniProt Q9Y676)
inactive: [1] -0.187 | crizotinib -0.047 | [2] 0.075 | [3] 0.145 | duvelisib 0.006 | gandotinib -0.028 | tozasertib 0.016 | [4] 0.157 | doramapimod 0.029
active: ispinesib -0.397

MRPS33 (UniProt Q9Y291)
inactive: [1] 0.041 | crizotinib 0.005 | [2] 0.005 | [3] 0.168 | duvelisib -0.034 | gandotinib -0.034 | tozasertib 0.02 | [4] 0.121 | doramapimod 0.034
active: ispinesib -0.485

NEU1 (UniProt Q99519)
active: crizotinib -0.365 | ispinesib -0.319
inactive: [1] -0.005 | [2] -0.15 | [3] 0.029 | duvelisib 0.06 | gandotinib -0.056 | tozasertib -0.015 | [4] -0.008 | doramapimod 0.155

MRPS12 (UniProt O15235)
inactive: [1] 0.046 | crizotinib -0.075 | [2] 0.015 | [3] 0.311 | duvelisib -0.058 | gandotinib 0.063 | tozasertib 0.011 | [4] 0.022 | doramapimod 0.003
active: ispinesib -0.65

NOP58 (UniProt Q9Y2X3)
Chain of UniProt Q9Y2X3 (Q9Y2X3 whole entry, looked up): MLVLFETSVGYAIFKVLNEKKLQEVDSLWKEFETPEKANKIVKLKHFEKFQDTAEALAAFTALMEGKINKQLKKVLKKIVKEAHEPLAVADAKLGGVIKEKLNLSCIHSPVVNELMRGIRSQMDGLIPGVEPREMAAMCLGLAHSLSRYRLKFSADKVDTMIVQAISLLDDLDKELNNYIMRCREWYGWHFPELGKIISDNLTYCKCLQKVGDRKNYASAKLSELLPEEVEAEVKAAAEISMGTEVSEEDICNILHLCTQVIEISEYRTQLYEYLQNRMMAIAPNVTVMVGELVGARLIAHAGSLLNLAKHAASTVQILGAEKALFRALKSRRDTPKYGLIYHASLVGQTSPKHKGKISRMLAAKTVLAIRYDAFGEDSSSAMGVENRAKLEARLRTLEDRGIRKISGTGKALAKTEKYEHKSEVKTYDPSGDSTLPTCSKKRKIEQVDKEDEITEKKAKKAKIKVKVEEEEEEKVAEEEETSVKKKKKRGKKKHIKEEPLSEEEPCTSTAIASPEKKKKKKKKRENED
inactive: [1] 0.006 | crizotinib 0.047 | [2] -0.061 | [3] 0.242 | duvelisib 0.004 | gandotinib 0.121 | tozasertib 0.025 | [4] -0.001 | doramapimod 0.098 | ispinesib 0.103

MRPS2 (UniProt Q9Y399)
active: ispinesib -0.352
inactive: [1] -0.043 | crizotinib 0.078 | [2] 0.032 | [3] 0.048 | duvelisib -0.003 | gandotinib -0.117 | tozasertib 0.027 | [4] 0.022 | doramapimod -0.049

NCKAP1 isoform 2 (UniProt Q9Y2A7)
inactive: [1] -0.021 | crizotinib -0.071 | [2] 0 | [3] -0.08 | duvelisib -0.006 | gandotinib -0.093 | tozasertib -0.017 | [4] 0.031 | doramapimod -0.027 | ispinesib 0.034

NANS (UniProt Q9NR45)
Chain of UniProt Q9NR45 (Q9NR45 whole entry, looked up): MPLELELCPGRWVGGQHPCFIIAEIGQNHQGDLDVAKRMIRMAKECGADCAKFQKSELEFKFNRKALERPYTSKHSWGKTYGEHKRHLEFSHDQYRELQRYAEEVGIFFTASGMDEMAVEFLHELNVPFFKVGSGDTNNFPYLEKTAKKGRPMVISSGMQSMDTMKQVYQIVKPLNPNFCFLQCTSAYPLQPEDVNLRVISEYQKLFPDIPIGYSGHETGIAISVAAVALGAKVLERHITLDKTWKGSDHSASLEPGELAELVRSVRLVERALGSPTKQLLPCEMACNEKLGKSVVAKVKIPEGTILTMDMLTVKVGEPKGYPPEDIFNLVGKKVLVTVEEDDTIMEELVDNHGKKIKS
inactive: [1] -0.074 | crizotinib 0.026 | [2] 0.052 | [3] -0.098 | duvelisib 0.02 | gandotinib -0.03 | tozasertib 0.043 | [4] 0.001 | doramapimod -0.006 | ispinesib 0.074

NDUFA9 (UniProt Q16795)
Chain of UniProt Q16795 (Q16795 whole entry, looked up): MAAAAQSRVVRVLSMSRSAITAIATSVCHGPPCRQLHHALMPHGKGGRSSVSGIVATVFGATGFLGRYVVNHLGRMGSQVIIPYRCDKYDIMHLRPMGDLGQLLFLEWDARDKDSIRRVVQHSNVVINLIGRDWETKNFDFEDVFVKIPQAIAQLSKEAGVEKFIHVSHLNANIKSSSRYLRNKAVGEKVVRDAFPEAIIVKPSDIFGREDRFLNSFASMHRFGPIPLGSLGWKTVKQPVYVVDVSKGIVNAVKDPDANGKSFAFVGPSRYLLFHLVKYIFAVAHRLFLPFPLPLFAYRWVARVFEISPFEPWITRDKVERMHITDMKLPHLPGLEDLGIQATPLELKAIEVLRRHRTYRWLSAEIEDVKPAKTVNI
inactive: [1] 0.007 | crizotinib -0.139 | [2] 0.079 | [3] 0.022 | duvelisib 0.006 | gandotinib -0.115 | tozasertib -0.038 | [4] 0.052 | doramapimod -0.031 | ispinesib -0.122

NAP1L1 (UniProt P55209)
Chain of UniProt P55209 (P55209 whole entry, looked up): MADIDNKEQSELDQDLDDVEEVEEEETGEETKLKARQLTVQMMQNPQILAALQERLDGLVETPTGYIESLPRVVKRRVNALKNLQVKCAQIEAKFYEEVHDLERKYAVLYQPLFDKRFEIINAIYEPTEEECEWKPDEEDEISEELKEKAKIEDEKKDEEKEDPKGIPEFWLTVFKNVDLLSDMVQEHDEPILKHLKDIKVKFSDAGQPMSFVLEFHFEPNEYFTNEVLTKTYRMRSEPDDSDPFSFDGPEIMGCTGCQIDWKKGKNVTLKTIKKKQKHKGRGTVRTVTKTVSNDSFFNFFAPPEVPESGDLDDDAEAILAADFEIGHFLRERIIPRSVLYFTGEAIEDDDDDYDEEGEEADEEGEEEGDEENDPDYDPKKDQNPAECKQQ
inactive: [1] 0.018 | crizotinib -0.025 | [2] -0.122 | [3] -0.021 | duvelisib 0.068 | gandotinib -0.09 | tozasertib 0.045 | [4] -0.016 | doramapimod 0.009 | ispinesib 0.04

P4HA2 (UniProt O15460)
active: [2] -0.627
inactive: [1] 0.079 | crizotinib 0.023 | [3] 0.178 | duvelisib 0.037 | gandotinib 0.021 | tozasertib -0.005 | [4] 0.053 | doramapimod 0.069 | ispinesib -0.088

NPEPPS (UniProt P55786)
inactive: [1] 0.019 | crizotinib -0.14 | [2] 0.122 | [3] -0.039 | duvelisib 0.063 | gandotinib -0.03 | tozasertib -0.066 | [4] -0.012 | doramapimod 0.013 | ispinesib 0.082

NSMCE4A (UniProt Q9NXX6)
inactive: [1] 0.038 | crizotinib 0.072 | [2] -0.055 | [3] -0.009 | duvelisib 0.119 | gandotinib 0.144 | tozasertib 0.086 | [4] 0.054 | doramapimod 0.047 | ispinesib 0.062

MITD1 (UniProt Q8WV92)
inactive: [1] -0.082 | crizotinib -0.271 | [2] -0.055 | [3] 0.133 | duvelisib 0.011 | gandotinib -0.068 | tozasertib -0.075 | [4] -0.147 | doramapimod 0.103 | ispinesib -0.072

MKNK1 (UniProt Q9BUB5)
active: [3] 0.31
inactive: [1] 0.038 | crizotinib -0.082 | [2] -0.039 | duvelisib 0.031 | gandotinib 0.038 | tozasertib 0.085 | [4] 0.057 | doramapimod 0.054 | ispinesib -0.03

NTMT1 (UniProt Q9BV86)
Chain of UniProt Q9BV86 (Q9BV86 whole entry, looked up): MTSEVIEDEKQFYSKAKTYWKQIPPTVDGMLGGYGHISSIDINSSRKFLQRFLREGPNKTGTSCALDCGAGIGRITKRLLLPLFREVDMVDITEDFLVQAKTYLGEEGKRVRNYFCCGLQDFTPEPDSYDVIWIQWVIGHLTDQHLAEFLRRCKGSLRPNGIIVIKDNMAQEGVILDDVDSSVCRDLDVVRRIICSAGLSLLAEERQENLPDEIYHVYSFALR
inactive: [1] 0.128 | crizotinib 0.039 | [2] 0.074 | [3] -0.029 | duvelisib 0.054 | gandotinib 0.093 | tozasertib 0.067 | [4] 0.021 | doramapimod 0.071 | ispinesib 0.02

NSDHL (UniProt Q15738)
inactive: [1] 0.04 | [2] 0.045 | [3] -0.105 | duvelisib 0.024 | gandotinib 0.239 | tozasertib 0.083 | [4] 0.058 | ispinesib -0.016
active: crizotinib 0.314 | doramapimod 0.22

NDUFB8 (UniProt O95169)
inactive: [1] 0.035 | crizotinib 0.09 | [2] -0.015 | [3] -0.001 | duvelisib 0.161 | gandotinib 0.045 | tozasertib 0.028 | [4] 0.078 | doramapimod -0.057 | ispinesib 0.123

MSH3 (UniProt P20585)
Chain of UniProt P20585 (P20585 whole entry, looked up): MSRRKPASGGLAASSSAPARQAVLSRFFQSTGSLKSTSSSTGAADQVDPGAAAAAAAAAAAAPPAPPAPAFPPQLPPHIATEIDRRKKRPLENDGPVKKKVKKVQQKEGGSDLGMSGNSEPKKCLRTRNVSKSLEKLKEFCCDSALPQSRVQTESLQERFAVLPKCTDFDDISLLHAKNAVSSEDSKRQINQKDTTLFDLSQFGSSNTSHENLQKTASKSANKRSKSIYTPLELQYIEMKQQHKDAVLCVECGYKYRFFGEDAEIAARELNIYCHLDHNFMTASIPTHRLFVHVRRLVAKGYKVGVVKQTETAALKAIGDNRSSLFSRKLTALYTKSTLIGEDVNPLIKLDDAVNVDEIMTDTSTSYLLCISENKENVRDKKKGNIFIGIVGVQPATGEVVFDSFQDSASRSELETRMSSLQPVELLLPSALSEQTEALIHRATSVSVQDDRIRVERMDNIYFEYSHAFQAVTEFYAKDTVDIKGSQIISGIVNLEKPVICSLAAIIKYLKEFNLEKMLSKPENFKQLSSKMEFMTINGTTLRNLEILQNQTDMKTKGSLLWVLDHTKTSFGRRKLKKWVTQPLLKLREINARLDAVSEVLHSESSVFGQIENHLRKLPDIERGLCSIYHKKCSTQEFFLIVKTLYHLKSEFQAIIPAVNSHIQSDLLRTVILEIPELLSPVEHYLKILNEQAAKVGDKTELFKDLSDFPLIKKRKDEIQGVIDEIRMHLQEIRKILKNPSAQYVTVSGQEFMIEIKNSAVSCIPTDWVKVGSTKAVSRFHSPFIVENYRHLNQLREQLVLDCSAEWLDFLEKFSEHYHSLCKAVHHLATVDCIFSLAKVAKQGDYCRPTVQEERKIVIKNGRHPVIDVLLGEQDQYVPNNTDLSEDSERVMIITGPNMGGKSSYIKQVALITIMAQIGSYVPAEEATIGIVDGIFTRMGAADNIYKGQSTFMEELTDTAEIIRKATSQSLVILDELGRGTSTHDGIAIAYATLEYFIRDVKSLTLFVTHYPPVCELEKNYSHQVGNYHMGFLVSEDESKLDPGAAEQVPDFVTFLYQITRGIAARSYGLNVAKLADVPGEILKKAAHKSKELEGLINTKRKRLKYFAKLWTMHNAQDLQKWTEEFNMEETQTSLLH
inactive: [1] -0.029 | crizotinib 0.045 | [2] -0.031 | [3] 0.047 | duvelisib 0.07 | gandotinib -0.096 | tozasertib -0.003 | [4] 0.024 | doramapimod 0.035 | ispinesib 0.088

NDUFA12 (UniProt Q9UI09)
Chain of UniProt Q9UI09 (Q9UI09 whole entry, looked up): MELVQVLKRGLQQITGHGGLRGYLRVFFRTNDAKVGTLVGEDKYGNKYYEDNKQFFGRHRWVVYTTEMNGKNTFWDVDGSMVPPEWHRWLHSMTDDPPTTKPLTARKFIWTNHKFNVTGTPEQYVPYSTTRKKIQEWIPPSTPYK
active: ispinesib -0.385
inactive: [1] 0.107 | crizotinib -0.033 | [2] 0.025 | [3] 0.015 | duvelisib 0.033 | gandotinib -0.206 | tozasertib -0.048 | [4] 0.115 | doramapimod 0.03

PACS1 (UniProt Q6VY07)
Chain of UniProt Q6VY07 (Q6VY07 whole entry, looked up): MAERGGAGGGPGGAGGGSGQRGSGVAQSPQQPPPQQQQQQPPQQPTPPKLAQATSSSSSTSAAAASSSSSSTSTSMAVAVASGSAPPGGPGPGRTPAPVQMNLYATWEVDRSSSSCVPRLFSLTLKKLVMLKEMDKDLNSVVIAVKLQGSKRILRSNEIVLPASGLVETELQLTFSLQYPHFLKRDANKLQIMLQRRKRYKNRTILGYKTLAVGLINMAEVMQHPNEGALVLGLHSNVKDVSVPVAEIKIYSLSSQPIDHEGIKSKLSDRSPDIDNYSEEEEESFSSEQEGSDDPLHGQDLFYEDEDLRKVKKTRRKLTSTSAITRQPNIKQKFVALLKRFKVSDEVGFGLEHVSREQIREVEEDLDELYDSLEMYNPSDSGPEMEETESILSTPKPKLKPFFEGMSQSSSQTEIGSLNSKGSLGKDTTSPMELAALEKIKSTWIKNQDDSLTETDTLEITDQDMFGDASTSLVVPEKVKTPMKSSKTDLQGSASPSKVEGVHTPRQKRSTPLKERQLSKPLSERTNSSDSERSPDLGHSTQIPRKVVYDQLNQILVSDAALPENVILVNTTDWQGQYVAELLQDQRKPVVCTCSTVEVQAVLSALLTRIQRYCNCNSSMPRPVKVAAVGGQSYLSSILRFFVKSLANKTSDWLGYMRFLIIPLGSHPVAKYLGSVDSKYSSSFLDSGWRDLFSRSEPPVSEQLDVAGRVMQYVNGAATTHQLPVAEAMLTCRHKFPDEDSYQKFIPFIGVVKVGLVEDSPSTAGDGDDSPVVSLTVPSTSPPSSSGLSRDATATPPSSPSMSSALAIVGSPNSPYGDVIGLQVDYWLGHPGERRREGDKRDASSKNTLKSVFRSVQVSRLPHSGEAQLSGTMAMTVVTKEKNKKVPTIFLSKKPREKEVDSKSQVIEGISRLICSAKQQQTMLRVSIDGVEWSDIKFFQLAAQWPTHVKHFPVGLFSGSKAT
inactive: [1] 0.013 | crizotinib -0.053 | [2] 0.051 | [3] -0.015 | duvelisib 0.033 | gandotinib -0.018 | tozasertib 0 | [4] -0.014 | doramapimod 0.06 | ispinesib 0.042

NACC1 (UniProt Q96RE7)
inactive: [1] 0 | crizotinib 0.005 | [2] 0.082 | [3] -0.03 | duvelisib 0.103 | gandotinib -0.129 | tozasertib 0.161 | [4] 0.152 | doramapimod -0.064 | ispinesib -0.019

NAPG (UniProt Q99747)
Chain of UniProt Q99747 (Q99747 whole entry, looked up): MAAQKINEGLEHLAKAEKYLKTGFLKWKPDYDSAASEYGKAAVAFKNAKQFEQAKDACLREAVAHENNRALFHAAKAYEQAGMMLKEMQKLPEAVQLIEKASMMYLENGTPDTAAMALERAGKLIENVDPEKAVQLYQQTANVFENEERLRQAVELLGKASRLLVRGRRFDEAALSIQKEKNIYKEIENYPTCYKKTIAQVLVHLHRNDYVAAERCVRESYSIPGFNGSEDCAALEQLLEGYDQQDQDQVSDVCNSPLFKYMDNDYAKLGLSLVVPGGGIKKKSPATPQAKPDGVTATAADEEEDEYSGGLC
inactive: [1] 0.045 | crizotinib -0.029 | [2] 0.045 | [3] -0.098 | duvelisib 0.054 | gandotinib -0.046 | tozasertib 0.126 | [4] 0.143 | doramapimod -0.05 | ispinesib 0.025

MRPS17 (UniProt Q9Y2R5)
active: ispinesib -0.345
inactive: [1] 0.038 | crizotinib 0.034 | [2] 0.097 | [3] 0.076 | duvelisib 0.012 | gandotinib -0.06 | tozasertib -0.019 | [4] 0.166 | doramapimod 0.033

NUP85 (UniProt Q9BW27)
inactive: [1] 0.022 | crizotinib -0.007 | [2] 0.049 | [3] -0.088 | duvelisib 0.033 | gandotinib -0.107 | tozasertib 0.048 | [4] 0.026 | doramapimod -0.021 | ispinesib 0.015
